Data taken from PubChem BioAssay AID587 (National Center for Advancing Translational Sciences (NCATS), 2007).
About 35 (0.06%) of roughly 59,000 compounds were called active. About 19% were inconclusive and are not listed. No stated cut-off is given here; in the data, active means max dye-equivalent concentration above about 10 nM; inconclusive means between about 1.1 nM and that limit; inactive means weaker than that. The entries come from a sample that favours actives as a whole.

Assay: qHTS Assay for Spectroscopic Profiling in Texas Red Spectral Region
Settings: Compound fluorescence, Texas Red channel, 547/618 nm
Excerpt: NIH Molecular Libraries Screening Centers Network [MLSCN] NIH Chemical Genomics Center [NCGC] […] Occasionally, the artifactual effect may originate from the compound#s own spectral or other biophysical properties which generally tend to track its assay concentration. Pre-screening/profiling the library with respect to the compounds# spectral properties should help one exclude false positives early on. While the most informative fluorescent profiling data set is obtained by performing a full excitation and emission scan of each well by using a monochromator-based plate reader, such an approach is practical only on a very limited scale as scanning each well requires long time. An alternative approach, applied here, is to perform plate reader scans using selected excitation and emission wavelength pairs to generate a multidimensional relational database that correlates compound concentration and the respective relative fluorescence intensity at a given wavelength set. A standard curve of Texas Red (TR) present on each plate as six-point concentration series, was used to compute a normalized fluorescence response, termed dye-equivalent concentration, for each compound at each concentration.
NCGC Assay Protocol Summary: Buffer: 100 mM Tris buffer, pH 8.0 Dye standard plate: The wells in columns 1 through 4 of a Kalypsys polypropylene 1536-well compound plate were filled with standard solutions of fluorophore corresponding to the spectral region of interest. Solutions of TR were placed in the following wells: U1, V1: 3 mM, U2, V2: 300 uM, U3, V3: 30 uM, U4, V4: zero (DMSO), W1, X1: 3 uM, W2, X2: 900 nM, W3, X3: 300 nM, W4, X4: zero (DMSO). Assay Steps: Six uL of buffer were dispensed to 1536-well Greiner black plates. Compounds and dye standards (23 nL) were transferred via Kalypsys PinTool. The plates were incubated for 15 min at room temperature, and then read on ViewLux (Perkin-Elmer) High-throughput CCD imager using 547 nm and 618 nm excitation and emission filter set. Keywords: NIH Roadmap, MLSCN, MLI, MLSMR, qHTS, NCGC, Texas Red, Fluorescent Profiling.

Max dye-equivalent concentration, inactive:
CC(NCCO)C(=O)C12CC3CC(CC(C3)C1)C2 (stereo not drawn)
Cn1cc(-c2nc3cnc(N4CCNCC4)nc3n(CCc3ccccc3)c2=O)c2ccccc21
CCOCCN(C=O)c1cccc(OC)c1
Cn1c(-c2ccc(C(=O)c3ccccc3)s2)nc2ccccc21
CCNc1ncc2ncc(=O)n(CCc3ccccc3)c2n1
Cc1nc2cnc(N3CCN(C)CC3)nc2n(C[C@H]2CCCO2)c1=O
Cc1ccc(F)cc1NC(=O)c1ccc2c(c1)OCO2
COCCn1c(=O)c(-c2ccccc2)nc2cnc(N3CCOCC3)nc21
CN/C(=C\[N+](=O)[O-])NCCSCc1csc(CN(C)C)n1
CC(C)C(=O)Nc1cccc(C(=O)Nc2ccc3c(c2)OCO3)c1
CCCCn1c(SCC(=O)N2CCC(C(=O)OCC)CC2)nc2cc(S(N)(=O)=O)ccc21
COc1ccc(-n2ncc3c(N4CCc5ccccc54)ncnc32)cc1
O=C(Nc1ccc2c(c1)OCCO2)C1CCCN(c2ncccn2)C1 (stereo not drawn)
COC(=O)N1CCC2(CCCN(c3ccncc3)C2)CC1
COCCNc1cc(-c2c(C)noc2C)ncn1
CCOc1ccc(C2C(C(=O)O)c3ccccc3C(=O)N2CCN2CCOCC2)cc1 (stereo not drawn)
Cc1c(S(=O)(=O)O)ccc(N=Nc2c(O)c(C(=O)O)cc3ccccc23)c1Cl
COCCn1c(=O)c(-c2cccc(F)c2)nc2cncnc21
CCN(CC)C(=O)N1CCN(C(=O)c2ccc(C)cn2)CC1
O=C(O)[C@@H](S)[C@H](S)C(=O)O
O=C(O)COc1c(Cl)cc(Cl)c2cccnc12
CCC(C)(C(=O)NC1CCCC1)N(C(=O)CNC(C)=O)c1ccc(C)cc1 (stereo not drawn)
O=C(O)CS(=O)c1ccc2c3c(cccc13)C(=O)c1ccccc1-2 (stereo not drawn)
